Measured values taken from PubChem BioAssay (NCATS).
Results filed as inconclusive are left out. Activity calls are given as the source filed them. Unless noted, the call rests on the fitted dose curve; in most records, active means well fitted curve in the direction sought with a large enough effect; inconclusive means small, poorly fitted or top-dose-only effect, or another doubt; inactive means no such curve, though single readings can be large; an effect the other way counts as inactive or inconclusive.

Assays:
[1] = S16 Schwann cell PMP22 intronic element beta-lactamase assay (AID 624044; calls by dose curve; further: nearly all actives have a fitted effect of over 15% in size)
How it was run: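 Beta-lactamase reporter under a PMP22 intronic regulatory element in stable S16 rat Schwann cells; 24 h compound exposure. 460 nm blue signal normalized between DMSO (0%) and potassium clavulanate, with 535 nm FRET tracking viability; curves classed by r2 and response.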

7G8 = assay: qHTS profiling for inhibitors of Plasmodium falciparum proliferation (AID 504749); further: nearly all actives have a fitted effect of over 60% in size; further: potency means the concentration at half of the fitted maximal effect; conditions: P. falciparum in erythrocytes, SYBR Green DNA, 72 h; series mostly up to 12.8 µM
How it was run: (§1)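 Each compound contacts P. falciparum-infected red blood cells for 72 h at 37 C; lysis buffer (Tris, EDTA, saponin, Triton X, SYBR Green I) is added and fluorescence measured next morning; values normalized to controls.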

CP211 = assay: as above; conditions: P. falciparum in erythrocytes, SYBR Green DNA, 72 h; series mostly up to 12.8 µM
How it was run: as §1

CP237 = assay: as above; conditions: P. falciparum in erythrocytes, SYBR Green DNA, 72 h; series mostly up to 12.8 µM
How it was run: as §1

CP269 = assay: as above; conditions: P. falciparum in erythrocytes, SYBR Green DNA, 72 h; series mostly up to 12.8 µM
How it was run: as §1

CP291 = assay: as above; conditions: P. falciparum in erythrocytes, SYBR Green DNA, 72 h; series mostly up to 12.8 µM
How it was run: as §1

CP335 = assay: as above; conditions: P. falciparum in erythrocytes, SYBR Green DNA, 72 h; series mostly up to 12.8 µM
How it was run: as §1

DIV17 = assay: as above; conditions: P. falciparum in erythrocytes, SYBR Green DNA, 72 h; series mostly up to 12.8 µM
How it was run: as §1

GB4 = assay: as above; conditions: P. falciparum in erythrocytes, SYBR Green DNA, 72 h; series mostly up to 12.8 µM
How it was run: as §1

ICS = assay: as above; conditions: P. falciparum in erythrocytes, SYBR Green DNA, 72 h; series mostly up to 12.8 µM
How it was run: as §1

PC26 = assay: as above; conditions: P. falciparum in erythrocytes, SYBR Green DNA, 72 h; series mostly up to 12.8 µM
How it was run: as §1

W2 = assay: as above; conditions: P. falciparum in erythrocytes, SYBR Green DNA, 72 h; series mostly up to 12.8 µM
How it was run: as §1

[2] = molecular target: Cytochrome P450 3A4 (Homo sapiens) (UniProt P08684); assay: qHTS Assay for Activators of Cytochrome P450 3A4 (AID 885); further: nearly all actives have a fitted effect of over 65% in size
How it was run: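 CYP3A4 activity: Luciferin-PPXE O-dealkylation, 25uM substrate, 200mM KPO4, RT throughout. Read-out is luciferase luminescence; higher values reflect activation.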

DFO2036 = assay: qHTS profiling for inhibitors of Plasmodium falciparum proliferation (AID 504749); further: nearly all actives have a fitted effect of over 60% in size; further: potency means the concentration at half of the fitted maximal effect; conditions: P. falciparum in erythrocytes, SYBR Green DNA, 72 h; series mostly up to 12.8 µM
How it was run: as §1

[3] = molecular target: Cytochrome P450 2C19 (Homo sapiens) (UniProt P33261); assay: qHTS Assay for Inhibitors and Substrates of Cytochrome P450 2C19 (AID 899); further: nearly all actives have a fitted effect of over 60% in size
How it was run: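 Luminescent read-out of luciferin formed from Luciferin-H EGE (10uM, equal to KM). Enzyme 5nM in 50mM KPO4; compound added, 10 min at 37C, then NADPH regenerating system for 60 min at 37C. Full inhibition defined by 57uM ketoconazole.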

CP203 = assay: qHTS profiling for inhibitors of Plasmodium falciparum proliferation (AID 504749); further: nearly all actives have a fitted effect of over 60% in size; further: potency means the concentration at half of the fitted maximal effect; conditions: P. falciparum in erythrocytes, SYBR Green DNA, 72 h; series mostly up to 12.8 µM
How it was run: as §1

DIV14 = assay: as above; conditions: P. falciparum in erythrocytes, SYBR Green DNA, 72 h; series mostly up to 12.8 µM
How it was run: as §1

[4] = molecular target: Cytochrome P450 2D6 (Homo sapiens) (UniProt P10635); assay: qHTS Assay for Inhibitors and Substrates of Cytochrome P450 2D6 (AID 891)
How it was run: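 Luminescent read-out of luciferin formed by 5 nM human CYP2D6 demethylating 30 uM Luciferin-ME EGE (Km level) over 60 min at room temperature after NADPH regeneration addition. Data normalized to full inhibition by 1.43 uM quinidine.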

[5] = molecular target: Cytochrome P450 2C9 (Homo sapiens) (UniProt P11712); assay: qHTS Assay for Inhibitors and Substrates of Cytochrome P450 2C9 (AID 883); further: nearly all actives have a fitted effect of over 60% in size
How it was run: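 10nM CYP2C9 + 100uM Luciferin-H (=KM), 25mM KPO4; cpd 10 min 37C; NADPH regen, 60 min 37C; stop/detect with P450 Glo-Buffer 20 min; luminescence. Norm. to 57uM sulphaphenazole as full inhibition.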

Measured: Potency

Chain of Cytochrome P450 2C19 (Homo sapiens) (P33261 whole entry, looked up): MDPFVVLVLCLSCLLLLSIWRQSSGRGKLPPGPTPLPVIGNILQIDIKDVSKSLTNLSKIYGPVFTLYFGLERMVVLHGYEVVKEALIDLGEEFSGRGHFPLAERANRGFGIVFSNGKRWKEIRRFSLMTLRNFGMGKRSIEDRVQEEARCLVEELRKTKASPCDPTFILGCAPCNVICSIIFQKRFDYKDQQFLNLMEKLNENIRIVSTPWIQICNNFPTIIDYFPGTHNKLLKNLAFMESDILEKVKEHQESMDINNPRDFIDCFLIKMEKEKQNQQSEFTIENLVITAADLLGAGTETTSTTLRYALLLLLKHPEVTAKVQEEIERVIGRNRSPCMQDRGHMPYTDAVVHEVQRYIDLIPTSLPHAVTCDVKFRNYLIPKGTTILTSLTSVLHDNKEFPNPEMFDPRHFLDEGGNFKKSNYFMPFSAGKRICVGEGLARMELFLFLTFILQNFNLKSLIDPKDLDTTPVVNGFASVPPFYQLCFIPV
Chain of Cytochrome P450 2D6 (Homo sapiens) (P10635 whole entry, looked up): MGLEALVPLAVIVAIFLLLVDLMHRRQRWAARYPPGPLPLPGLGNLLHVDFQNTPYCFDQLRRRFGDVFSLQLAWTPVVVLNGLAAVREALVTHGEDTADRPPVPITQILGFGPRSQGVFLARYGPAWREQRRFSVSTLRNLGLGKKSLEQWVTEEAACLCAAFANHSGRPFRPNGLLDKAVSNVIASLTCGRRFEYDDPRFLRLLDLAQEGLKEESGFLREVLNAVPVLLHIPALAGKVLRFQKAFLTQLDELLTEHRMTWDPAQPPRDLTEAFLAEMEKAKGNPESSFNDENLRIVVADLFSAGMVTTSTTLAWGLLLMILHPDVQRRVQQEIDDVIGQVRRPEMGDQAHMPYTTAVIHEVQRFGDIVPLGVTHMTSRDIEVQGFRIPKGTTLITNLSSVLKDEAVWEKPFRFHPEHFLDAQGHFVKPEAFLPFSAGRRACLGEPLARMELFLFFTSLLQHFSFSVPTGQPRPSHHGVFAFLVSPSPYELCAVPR
Chain of Cytochrome P450 3A4 (Homo sapiens) (P08684 whole entry, looked up): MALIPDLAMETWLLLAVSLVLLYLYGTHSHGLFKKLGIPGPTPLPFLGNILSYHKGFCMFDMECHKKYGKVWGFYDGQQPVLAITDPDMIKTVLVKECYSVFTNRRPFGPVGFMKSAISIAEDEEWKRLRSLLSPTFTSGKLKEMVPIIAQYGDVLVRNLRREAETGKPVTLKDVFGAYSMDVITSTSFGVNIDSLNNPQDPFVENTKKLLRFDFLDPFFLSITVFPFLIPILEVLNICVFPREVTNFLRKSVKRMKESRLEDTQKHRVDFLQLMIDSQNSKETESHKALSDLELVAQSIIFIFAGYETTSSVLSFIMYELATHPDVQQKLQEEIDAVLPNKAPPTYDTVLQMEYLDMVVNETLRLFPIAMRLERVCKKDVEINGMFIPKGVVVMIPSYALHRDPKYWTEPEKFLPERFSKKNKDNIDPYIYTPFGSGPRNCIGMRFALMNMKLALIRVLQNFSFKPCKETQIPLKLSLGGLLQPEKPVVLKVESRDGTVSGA
Chain of Cytochrome P450 2C9 (Homo sapiens) (P11712 whole entry, looked up): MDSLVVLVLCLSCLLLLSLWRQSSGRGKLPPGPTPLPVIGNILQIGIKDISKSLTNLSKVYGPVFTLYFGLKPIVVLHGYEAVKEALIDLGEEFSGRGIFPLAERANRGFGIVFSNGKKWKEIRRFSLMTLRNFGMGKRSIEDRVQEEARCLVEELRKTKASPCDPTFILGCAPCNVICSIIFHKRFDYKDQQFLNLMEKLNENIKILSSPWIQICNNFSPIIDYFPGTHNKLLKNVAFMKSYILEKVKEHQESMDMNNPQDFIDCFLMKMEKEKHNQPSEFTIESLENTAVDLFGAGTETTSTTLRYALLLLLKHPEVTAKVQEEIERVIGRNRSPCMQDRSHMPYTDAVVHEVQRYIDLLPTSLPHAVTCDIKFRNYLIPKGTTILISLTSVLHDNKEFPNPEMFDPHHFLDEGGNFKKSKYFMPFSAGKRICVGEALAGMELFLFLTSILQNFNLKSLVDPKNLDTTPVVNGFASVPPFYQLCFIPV

C[C@@]12CC[C@H]3[C@@H](CCC4=CC(=O)CC[C@]43C)[C@H]1CC[C@H]2C(=O)CO
active: ICS 3.55 µM
not listed: [2] | DFO2036 | [3] | CP203 | DIV14 | [4] | [5]
inactive: all other assays above

CO[C@H]1[C@H](O[C@H]2O[C@@H](C)[C@@H](O[C@@H]3C[C@](C)(O)[C@H](OC(=O)CC(C)C)[C@H](C)O3)[C@@H](N(C)C)[C@@H]2O)[C@@H](CC=O)C[C@@H](C)[C@@H](O)/C=C\C=C/C[C@@H](C)OC(=O)C[C@H]1OC(C)=O
inactive: [2] | [1]
active: W2 1.61 µM

Cc1cccc(C)c1NC(=O)[C@H](C)N
inactive: [1] | 7G8 | CP237 | CP335 | DFO2036 | ICS | W2

CCOC(=O)[C@H](CCc1ccccc1)N[C@@H](C)C(=O)N1[C@H](C(=O)O)C[C@H]2CCC[C@@H]21
not listed: [2] | [4] | [5]
inactive: all other assays above

C[C@H](N[C@@H](C)COc1ccccc1)[C@H](O)c1ccc(O)cc1
inactive: 7G8 | CP211 | CP269 | CP291 | CP335 | DFO2036 | ICS | PC26
active: [4] 0.316 µM | CP237 3.55 µM | W2 4.55 µM

CO[C@]1(NC(=O)C2SC(=C(C(N)=O)C(=O)O)S2)C(=O)N2C(C(=O)O)=C(CSc3nnnn3C)CS[C@H]21 (some centres undefined)
not listed: [1] | CP335 | [2] | [3] | [4] | [5]
inactive: all other assays above

CN1C(=O)C[C@H](c2ccccc2)C1=O
not listed: CP237 | [2] | [3] | [4] | [5]
inactive: all other assays above

C=CCN1C(=CCO)[C@H]2C[C@H]3[C@@H]1CC[C@@]31c3ccccc3N3C=C4[C@@H]5N(/C=C/2[C@H]31)c1ccccc1[C@]51CC[C@H]2[C@H]1C[C@@H]4/C(=C/CO)N2CC=C
not listed: CP335 | [2] | [3] | [4] | [5]
inactive: all other assays above

COc1cc(N)c(Cl)cc1C(=O)N[C@H]1CCN(CCCOc2ccc(F)cc2)C[C@H]1OC
inactive: [5] | [3] | CP203
active: 7G8 5.01 µM | W2 5.1 µM

COC(=O)C1=C(C)NC(C)=C(C(=O)OC(C)C)[C@H]1c1cccc2nonc12
inactive: [1]
active: 7G8 3.16 µM | ICS 3.55 µM

C[C@H](Oc1ccccc1)C(=O)N[C@@H]1C(=O)N2[C@@H]1SC(C)(C)[C@@H]2C(=O)O
not listed: CP335 | [2] | [3] | [4] | [5]
inactive: all other assays above

CCC(=O)O[C@@H]1[C@H](C)O[C@H](O[C@H]2[C@@H](N(C)C)[C@H](O)[C@@H](O[C@@H]3[C@@H](CC=O)C[C@@H](C)[C@@H](O)/C=C\C=C/C[C@@H](C)OC(=O)C[C@@H](OC(=O)CC)[C@H]3OC)O[C@H]2C)C[C@]1(C)O
inactive: [1] | DFO2036 | DIV14 | GB4 | PC26
active: W2 2.03 µM

COc1cc2nc(N3CCN(C(=O)[C@@H]4CCCO4)CC3)nc(N)c2cc1OC
not listed: W2 | [2] | DFO2036 | [3] | [4] | [5]
inactive: all other assays above

CNC[C@H](O)c1ccc(OC(=O)C(C)(C)C)c(OC(=O)C(C)(C)C)c1
inactive: [1] | CP203 | CP211 | CP237 | CP291 | CP335 | DFO2036 | DIV14
